Assay outcomes from PubChem BioAssay.
This is a sample that favours compounds with a hit; in the whole collection about 17% have one here.
TDP1 cell CPT = DT40-hTDP1 cell growth loss with CPT. chicken DT40 Tdp1-/-;hTDP1 cells + 20 nM CPT, ATP luminescence, 48 h. Potency, µM (doses to about 46.2 µM), usual class: inhibitors. 12% of 420,000 active; also: nearly all actives have a fitted effect of over 55% in size
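Chicken DT40 Tdp1-/- cells stably complemented with human TDP1 were seeded at 400 cells/well in medium containing 20 nM camptothecin, exposed to pin-transferred compounds, and grown at 37 °C for at least 48 hr. Viability was read as ATP luminescence.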
HT1080-NT tox = kills 2HG-producing HT-1080-NT fibrosarcoma cells; HT-1080-NT fibrosarcoma viability, CellTiter-Glo ATP luminescence, 48 h; Potency, µM (titrated, usually from 46.1 µM), hits mostly cytotoxic; 1.6% of 360,000 active; AID 686970;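 also: NT is the 2HG producing partner of a matched IDH1 knockdown line; nearly all actives have a fitted effect of over 55% in size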
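A 48-hour cytotoxicity screen used HT-1080-NT cells plated 2 hours before compound delivery. ATP-based CellTiter-Glo luminescence measured viability, normalized to DMSO and no-cell controls.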
HepG2 viability = counter-screen for TGF-b inhibitors: cytotoxicity in HepG2 cells | Potency, µM (top dose mostly 46.1 µM), most hits filed as cytotoxic | 0.76% of 410,000 active | HepG2 CAGA-GFP viability, ATP luminescence, 18 h | AID 588856
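HepG2 CAGA-GFP cells (1000/well, DMEM with 1% FBS) received compound, then TGF-beta at 500 pg/mL final, and were incubated 18 hours at 37 degrees C. Viability was read by CellTiter-Glo luminescence. Media-only wells were set as complete cell-killing and DMSO as no toxicity.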
TGFb inhibitor = TGF-b pathway inhibition. HepG2 CAGA-GFP TGF-b/SMAD3 reporter, GFP fluorescence, 18 h; TGF-beta stimulated, 500 pg/mL final. Potency, µM (doses to about 46.1 µM), actives largely listed as inhibitors. 1.2% of 410,000 active; also: nearly all actives have a fitted effect of over 65% in size
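Inhibition was scored as loss of TGF-beta-induced (500 pg/mL final, 18 hours, 37 degrees C) GFP in HEPG2 cells carrying a CAGA-GFP reporter, in DMEM with 1% FBS. Well GFP was summed per cell; Activity was normalised to unstimulated and stimulated DMSO wells, then concentration-response fitting.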
DT40 TDP1 no CPT = qHTS for Inhibitors of human tyrosyl-DNA phosphodiesterase 1 (TDP1): qHTS in cells in absence of CPT; DT40 Tdp1-/- hTDP1 cells, no CPT, ATP luminescence, 48 h; Potency, µM (top dose mostly 46.2 µM), actives largely listed as inhibitors; 15% of 420,000 active; AID 686978, 2013; also: nearly all actives have a fitted effect of over 55% in size
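Stably hTDP1-transfected Tdp1-null chicken DT40 cells were treated with library compounds minus camptothecin and grown for at least 48 hr at 37 °C, after which cellular ATP was quantified by luminescence.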
HT1080 IDH1KD tx = toxicity to HT-1080 IDH1 knockdown cells (counter line); HT-1080 IDH1 knockdown viability, ATP luminescence, 48 h; Potency, µM (top dose mostly 46.1 µM), actives largely listed as cytotoxic; 2% of 360,000 active; AID 686971
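CellTiter-Glo luminescence after 48 h compound exposure at 37 degrees C of IDH1-knockdown HT-1080 cells in 5% FBS RPMI. %Activity scaled between DMSO wells and cell-free media wells, with curves fitted and assigned curve classes.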
Hits are given with their value; . = inactive; ? = inconclusive; / = no result shown. Calls follow the shape of the dose curve; as a rule, active = well fitted curve in the direction sought with a large enough effect; inconclusive = small, poorly fitted or top-dose-only effect, or another doubt; inactive = no such curve, though single readings can be large; an effect the other way counts as inactive or inconclusive.

SMILES | TDP1 cell CPT | HT1080-NT tox | HepG2 viability | TGFb inhibitor | DT40 TDP1 no CPT | HT1080 IDH1KD tx
O=C(NCc1ccccc1)C(C1CC1)n1c(CSCCOc2ccccc2)nc2ccccc21 (stereo not drawn) | ? | ? | / | / | 16µM | ?
COc1ccc(C(=O)C[n+]2cccc3cc(Cl)ccc32)cc1 | ? | / | . | . | 16µM | /
COc1cccc(C(=O)NNc2nc(C)cc(C)n2)c1 | . | . | . | . | . | .
Cc1ccnc2ccc(I)cc12 | ? | / | . | . | . | /
C=CCC[C@H](Cc1ccc(F)cc1)C(=O)O[C@H](CNC(=O)[C@@H](CC=C)CC(=O)N(CCO)Cc1ccccc1)c1ccccc1 | ? | ? | . | ? | 23.1µM | ?
COc1cccc(CNC(=O)CSc2cc(C)[nH]c(=O)n2)c1 | . | / | . | ? | . | /
O=C1Nc2ccc(F)cc2C12Nc1ccccc1-c1nnc(SCc3ccccc3F)nc1O2 (stereo not drawn) | ? | . | . | ? | ? | .
CCCC(=O)NC(c1ccc(OC)c(OC)c1)c1c(O)ccc2ccccc12 (stereo not drawn) | . | . | . | ? | . | .
COc1ccc(C(=O)N/C(=C\c2cn(C)c3ccccc23)C(=O)NCCCn2ccnc2)cc1 | . | . | . | . | . | .
CC1=C(C(=O)N(C(C)C)C(C)C)CC(CC(=O)NCc2cccc3ccccc23)C(=O)N1Cc1ccccc1 (stereo not drawn) | ? | . | . | ? | 15µM | .
CN1OC[C@@H]2CN(Cc3cc(Cl)cc(Cl)c3)[C@H](c3cccc(-c4ccc(C#N)cc4)c3)C[C@@H]21 | 20.6µM | . | . | . | ? | .
CCO[C@H]1OC(C(=O)N2CCN(Cc3ccccc3)CC2)=C[C@@H](C2CCCCC2)[C@@H]1CCCO | 9.2µM | . | . | ? | 9.2µM | .
O=C(c1ccc(N2CCN(C3CC(=O)N(Cc4cccs4)C3=O)CC2)cc1)c1cccnc1 (stereo not drawn) | 16µM | . | . | . | ? | ?
CCn1cc([N+](=O)[O-])c(C(=O)Nc2c(C)nn(Cc3c(F)c(F)c(F)c(F)c3F)c2C)n1 | ? | . | . | ? | . | .
CC(C)CN(C(=O)COC(=O)c1ccccc1SCC(=O)N1CCCC1)C1CCS(=O)(=O)C1 (stereo not drawn) | . | . | . | . | . | .
COc1ccccc1C(=O)Nc1ccc2nc(SCC(=O)N3CCCC3)sc2c1 | ? | / | . | . | 4.1µM | /
CC(CNC(=O)c1ccc2c(c1)nc1n2CCCCC1)c1ccccc1 (stereo not drawn) | 23µM | / | . | . | ? | /
Cc1c(C(=O)NCc2cccs2)sc(=O)n1Cc1ccc(S(C)(=O)=O)cc1 | ? | . | . | . | ? | .
COc1ccc(/C=N/Nc2nnc(C)n2N)cc1OC | . | ? | . | . | . | ?
O=C1C(c2ccccc2)C(c2ccccc2)NC(c2ccccc2)C1c1ccccc1 (stereo not drawn) | ? | . | . | . | 23µM | .
CC1C(=O)N(Cc2cn(CCC3OCCCO3)nn2)CCS(=O)(=O)N1Cc1ccc(-c2ccc(F)cc2)cc1 (stereo not drawn) | 12µM | . | . | . | 18µM | .
CCCCCCCCCCCCCCCCn1cc[n+](C)c1 | 0.46µM | 16µM | . | 11µM | 0.46µM | 21µM
CNc1cc(C(F)(F)F)nc(-c2ccccn2)n1 | ? | . | . | . | ? | .
O=C(CSc1nnc(COc2ccc(Cl)cc2)o1)N(c1ccccc1)C1CCS(=O)(=O)C1 (stereo not drawn) | ? | . | . | . | 13µM | .
COC(=O)C(Cc1cccc(C)n1)(c1ccccc1)c1ccccc1 | ? | . | . | . | . | .
SMILES | TDP1 cell CPT | HT1080-NT tox | HepG2 viability | TGFb inhibitor | DT40 TDP1 no CPT | HT1080 IDH1KD tx
CC[C@@H]1CC2=C(C(=O)OC(C)(C)O2)[C@H](c2ccc(Cl)cc2)O1 | . | . | . | ? | . | .
Cc1cc(N2CCN(C)CC2)nc2ccc(NC(=O)c3ccc4c(c3)OCO4)cc12 | . | ? | . | . | . | ?
CCN(CC)C(=O)c1cccc(NC(=O)c2cc(-c3ccccn3)nc3ccccc23)c1 | ? | . | . | ? | 16µM | .
O=C(N/N=C/c1cc([N+](=O)[O-])ccc1O)NC12CC3CC(CC(C3)C1)C2 | ? | . | . | ? | ? | .
O=C(NCc1ccccc1)C(C1CC1)n1c(-c2cccs2)nc2ccccc21 (stereo not drawn) | 10µM | . | / | / | 9.2µM | .
CC(C)CCNC(=S)Nc1ccc([N+](=O)[O-])cc1 | ? | ? | . | ? | ? | ?
COCCCNCCCCOc1ccccc1-c1ccccc1 | 21µM | . | . | . | 15µM | .
O=C(CCN1C(=O)/C(=C/c2ccc(Cl)cc2)SC1=S)NC1C=CS(=O)(=O)C1 (stereo not drawn) | . | . | . | . | ? | .
O=[N+]([O-])c1cc(-c2nc(-c3ccccn3)no2)ccc1NCc1ccccc1 | . | / | . | ? | . | /
CSc1ccccc1NC(=O)CN(C)CC(=O)NCc1ccccc1 | . | . | . | ? | . | .
c1ccc2c(c1)Cn1nnnc1-2 | . | . | . | . | . | .
COc1ccc(-n2c(-c3ccc(Br)cc3)c[n+]3c2SC(C)C3)cc1 (stereo not drawn) | 1.6µM | ? | . | . | 1.2µM | ?
CC(=O)c1c(C)[nH]c(C(=O)CSc2nnc(-c3ccc(Cl)cc3)n2CC2CCCO2)c1C (stereo not drawn) | . | . | . | . | ? | .
CCOc1cccc(C(=O)Nc2ccc(N3CCCC3)cc2)c1 | . | . | . | . | 16µM | .
O=C(NCCc1ccccc1)C1CCN(C2CCN(C(=O)CC3=CCCCC3)CC2)CC1 | ? | . | . | . | ? | .
CCOC(=O)C1(CCc2ccccc2)CCN(Cc2c(O)cccc2OC)CC1 | 26µM | ? | . | ? | 13µM | 33µM
Clc1ccc2c(NCc3cccs3)ncnc2c1 | 13µM | . | . | . | 20.6µM | .
CC(C)(C)NC(=O)/C(=C/c1ccco1)c1ccccc1 | . | . | . | . | . | .
O=C1C=C(c2ccc3[nH]ccc3c2)C[C@@H](c2ccc(Cl)cc2)C1 | ? | ? | . | 11µM | ? | ?
COc1cc(/C=C/C(=O)Nc2ccncc2)cc(OC)c1OC | 20.6µM | . | . | . | ? | .
CCc1cccc(C)c1NC(=O)CCn1c(=O)c2cccn2c2ccccc21 | ? | / | . | . | 23µM | /
CN(c1ccc(-c2csc(NC(=O)CCCc3nc4ccccc4c(=O)[nH]3)n2)cc1)S(C)(=O)=O | 20.6µM | . | . | . | 8.2µM | .
